What all share (assay type): functional
Experiment [1] addresses Solute carrier family 2, facilitated glucose transporter member 1 (Homo sapiens) (UniProt P11166). Kind of experiment: ST_JUDE_LEISH: Cytotoxicity at 2uM final concentration against transgenic Leishmania Mexicana promastigotes LmGLUT1 that are glucose transport deficient and complemented with the human glucose transporter GLUT1. Activity is measured by DNA content using SYBR green in vitro.

Experiment [2] has as its target Hexose transporter 1 (Plasmodium falciparum) (UniProt O97467). As to the kind of experiment: ST_JUDE_LEISH: Cytotoxicity at 2uM final concentration against transgenic Leishmania Mexicana promastigotes LmPfHT that are glucose transport deficient and complemented with the Plasmodium falciparum hexose transporter. Activity is measured by DNA content using SYBR green in vitro.

Experiment [3] has as its target Glucose transporter (Leishmania mexicana) (UniProt O61059). As to the kind of experiment: ST_JUDE_LEISH: Cytotoxicity at 2uM final concentration against transgenic Leishmania Mexicana promastigotes LmGT2 that are glucose transport deficient and complemented with the L. Mexicana glucose transporter 2. Activity is measured by DNA content using SYBR green in vitro.

The values below come from ChEMBL document CHEMBL3433997, “St. Jude Leishmania screening dataset” (2016).

The inhibition is the drop in the measured response relative to a control, in per cent.

Structures are written as SMILES.

Chain of Solute carrier family 2, facilitated glucose transporter member 1 (Homo sapiens) (P11166 whole entry): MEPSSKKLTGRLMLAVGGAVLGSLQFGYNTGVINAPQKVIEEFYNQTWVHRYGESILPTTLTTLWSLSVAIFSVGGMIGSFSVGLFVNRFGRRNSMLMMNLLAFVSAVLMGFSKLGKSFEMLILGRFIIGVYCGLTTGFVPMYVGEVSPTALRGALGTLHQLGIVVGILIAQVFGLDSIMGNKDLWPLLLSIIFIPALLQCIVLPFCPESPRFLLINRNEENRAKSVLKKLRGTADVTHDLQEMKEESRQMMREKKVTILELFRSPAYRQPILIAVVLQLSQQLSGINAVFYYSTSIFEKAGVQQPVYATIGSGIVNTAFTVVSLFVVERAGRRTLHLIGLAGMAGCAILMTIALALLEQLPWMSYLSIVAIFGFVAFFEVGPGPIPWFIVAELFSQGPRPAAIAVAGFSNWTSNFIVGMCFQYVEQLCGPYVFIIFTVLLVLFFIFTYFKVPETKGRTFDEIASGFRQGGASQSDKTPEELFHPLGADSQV

Consider `Cc1ccc(NC(=O)NC2CCN(c3ccnc4ccccc34)CC2)cc1`, for which the values for the inhibition in experiment [1], in experiment [2] and in experiment [3] were 1.13%, 1.21% and 2.3%, respectively.
The like results for `CN1CCN(c2cc3c(cc2Cl)CCN3C(=O)Cc2ccc(Cl)c(NC(=O)Nc3cccc(C#N)c3)c2)CC1` were, in that order, -0.57%, -0.51% and -0.22%.
For `COCCSc1nc2scc(C)c2c(=O)n1Cc1cccc(OC)c1` the same measures were 3.26%, 4.92% and 4.9%.
For `O=C(CSc1nnc(-c2ccccc2Br)[nH]1)c1c[nH]c2ccccc12` the same measures were -0.5%, -0.7% and 1.98%.
Turning to `COc1ccc(CCn2c(=N)c(C(=O)NCc3cccnc3)cc3c(=O)n4cccc(C)c4nc32)cc1`, the inhibition is 5.3% in experiment [1], 4.73% in experiment [2] and 0.26% in experiment [3].
Take `CC(Nc1nc(Nc2ccc(F)cc2)nc(SCC(N)=O)n1)c1ccccc1` (stereo not given): the results for the inhibition in experiment [1], in experiment [2] and in experiment [3] were 0.82%, 1.3% and 0.81%, respectively.
For `CCCCn1c(-c2ccco2)nc2c(c(=O)c3ccccc3n2C)c1=O` the same measures were 8.79%, 5.89% and 4.14%.
For `COc1ccc(-c2cnc(N)nc2N)cc1Cl` the same measures were 1.93%, 1.5% and 2.06%.
For `CCc1ccc(NC(=O)N(CCCn2ccnc2)Cc2csc(-c3ccc(CNCc4ccccc4)cc3)n2)cc1` the same measures were 2.66%, 2.93% and 2.49%.
In the case of `Cc1cc(C(=O)Nc2ccc(-c3ccccc3)cc2)no1`, the inhibition was 2.6% in experiment [1], 0.53% in experiment [2] and 0.52% in experiment [3].
The like results for `O=C1COc2ccc(S(=O)(=O)N3CCC[C@@H]3CCN3CCC(c4c[nH]c5cnccc45)CC3)cc2N1` were, in that order, 0.76%, 0.68% and 2.12%.
For `CC(Cc1ccc(NC(=O)c2ccc(CNCc3ccccc3)cc2)cc1)N(CCc1cccc(Cl)c1)C(=O)OC(C)(C)C` (stereo not given), the inhibition in experiment [1] amounted to 6.08%; in experiment [2], 4.74%; in experiment [3], 3.04%.
Turning to `CS(=O)(=O)Nc1ccc2[nH]cc(C3CCN(CC(O)C4CCN(C(=O)/C=C/c5ccc(Cl)c(Cl)c5)CC4)CC3)c2c1` (stereo not given), the figures for the inhibition in experiment [1], in experiment [2] and in experiment [3] were 4.85%, 2.94% and 3.3%, respectively.
The like results for `CC(=O)Nc1ccc(S(=O)(=O)N(Cc2cccc(Oc3ccccc3)c2)C2CCN(C/C=C(\C)CCC=C(C)C)CC2)cc1` were, in that order, -0.15%, 0.21% and -0.73%.
In the case of `Cc1noc(C)c1-c1cccc(CNCc2ccc(-c3cccc(-c4nc5cccc(C)c5[nH]4)c3)cc2)c1`, the results for the inhibition in experiment [1], in experiment [2] and in experiment [3] were 0.9%, -2.28% and -4.14%, respectively.
The like results for `COc1ccc(CNC(=O)c2cnc3c(O)cccc3c2Nc2cccc(NC(=O)c3ccc(Cl)c(Cl)c3)c2)cc1` were, in that order, 74.7%, 78.8% and 76.6%.
With `Cc1cccc2nc(-c3cccc(-c4cccc(NC(=O)c5cccnc5Cl)c4)c3)[nH]c12`, the figures for the inhibition in experiment [1], in experiment [2] and in experiment [3] were 1.25%, 2.51% and 3.23%, respectively.
For `O=C(NC12CC3CC(CC(C3)C1)C2)C(=O)c1c[nH]c2ccccc12` the same measures were 3.4%, 3.09% and 1.4%.
The like results for `CCCC(C)NC(=O)C(N)Cc1cccc(I)c1` (stereo not given) were, in that order, 1.78%, -1% and 1.85%.
For `CCN(CC)CCCC(C)Nc1c2ccccc2nc2c1ccc1ccccc12` (stereo not given) the same measures were 7.99%, 3.26% and 7.76%.
Regarding `O=C(CN1CCN(C(=O)c2ccco2)CC1)Nc1ccc(Br)cc1Cl`, the figures for the inhibition in experiment [1], in experiment [2] and in experiment [3] were -3.24%, -1.31% and -0.59%, respectively.
Take `Cc1ccc(C2CCN(CCCCNC(=O)c3ccc(NC(=O)c4ccc(Cl)cc4)cc3)CC2)c(OCC2CC2)c1`: the values for the inhibition in experiment [1], in experiment [2] and in experiment [3] were 7.51%, 6.25% and 5.52%, respectively.
For `Cc1cccc2nc(-c3cccc(-c4cccc(NC(=O)CCc5c[nH]cn5)c4)c3)[nH]c12` the same measures were 0.79%, 0.27% and 1.56%.
For `CN1CCC(Oc2ccc(CN3CC[C@H](NC(=O)c4ccc(Cl)c(F)c4)C3)c3ccccc23)C1` (stereo not given in full) the same measures were 0.38%, 3.36% and 2.67%.
Take `CN1CCN(c2nsc3ccc(-c4ccc(NC(=O)Nc5cc(C(F)(F)F)ccc5F)cc4)cc23)CC1`: the values for the inhibition in experiment [1], in experiment [2] and in experiment [3] were 5.16%, 1.74% and 2.12%, respectively.
The like results for `CN1CCC(N2CCN(Cc3cccc(-c4ccc(-c5nc6cc(C(F)(F)F)ccc6[nH]5)cc4)c3)CC2)CC1` were, in that order, 2.62%, 3.31% and 2.07%.
For `CC(C)(C)[C@@H](Nc1ccc(C#N)c2ccccc12)C(=O)NC1(Cc2ccc(O)cc2)CCCC1` the same measures were 0.1%, -0.5% and 0.41%.
Take `O=C(/C=C/c1ccc(F)cc1)NC1CCC(CCN2CCc3ccc(-n4cccn4)cc3CC2)CC1` (stereo not given): the inhibition was 11.7% in experiment [1], 12.9% in experiment [2] and 7.81% in experiment [3].
For `CN1CCN(CCCN(Cc2csc(-c3ccc(CNCc4ccccc4)cc3)n2)S(=O)(=O)c2ccc(F)cc2)CC1` the same measures were 14.9%, 17.1% and 10.1%.
The like results for `COCCN1CCC(NCC(C)(C)c2nc(-c3ccc(Cl)c(O)c3)c(-c3ccncc3)[nH]2)CC1` were, in that order, 4.86%, 8.59% and 6.49%.
For the molecule `CCOC(=O)C1CCN(CCCNC(=O)/C(=C/C=C/c2cc3cc(Cl)c(Cl)cc3[nH]2)OC)CC1`, the inhibition was -1.12% in experiment [1], 4.1% in experiment [2] and 0.42% in experiment [3].
For `CN(Cc1cccc(F)c1)C1CCN(c2cc(NC(=O)c3ccc(F)cc3)ccn2)CC1` the same measures were 6.99%, 6.01% and 6.94%.
As to `N#Cc1cccc(C(=O)NC2CCN(CCCCCNC(=O)/C=C/c3ccc(Cl)c(Cl)c3)CC2)c1`, the inhibition was 5.7% in experiment [1], 5.26% in experiment [2] and 7.61% in experiment [3].
On to `COc1ccc(OCCCON2C(=N)N=C(N)NC2(C)C)cc1`, for which the inhibition in experiment [1] is 5%; in experiment [2], 1.09%; in experiment [3], 1.17%.
On to `CC(Cc1ccc(CN(CC(N)=O)Cc2ccc(CC(C)NCCc3cccc(Cl)c3)cc2)cc1)NCCc1cccc(Cl)c1` (stereo not given), for which the inhibition is 3.67% in experiment [1], -0.2% in experiment [2] and 7.2% in experiment [3].
For `Cc1ccc(F)c(NC(=O)c2c(-c3c(F)cccc3Cl)noc2C)c1` the same measures were -0.89%, 2.09% and 1.42%.
For `CCCNCc1ccc(-c2ccc(CN(CCOC)C(=O)c3cnc(C)cn3)cc2)nc1` the same measures were -0.38%, 0.25% and 0.24%.
Turning to `COc1ccc(-c2nc(NC(=O)COc3ccc(C(C)=O)cc3)sc2C)cc1`, the inhibition is 2.62% in experiment [1], 2.48% in experiment [2] and 2.69% in experiment [3].
The like results for `Cc1cc(N[C@@H](CC(C)C)C(=O)NCCc2ccccc2)nc(NCc2ccccc2C)n1` were, in that order, 2.23%, 4.73% and -0.21%.
The like results for `O=S(=O)(Nc1ccc2nccc(N3CCNCC3)c2c1)c1ccc2c(Cl)cccc2c1` were, in that order, 0.28%, -0.67% and -0.37%.
For `CCNc1cc(C(=O)N[C@@H](Cc2ccccc2)[C@H](O)CNCc2cc(C#N)ccc2OC)cc(N2CCCC2=O)c1` the same measures were 9.4%, 9.23% and 9.67%.
In the case of `O=C(Nc1cccc(-c2ccc(-c3nc4cc(C(F)(F)F)ccc4[nH]3)cc2)c1)c1csnn1`, the inhibition was 5.44% in experiment [1], 8% in experiment [2] and 0.51% in experiment [3].
Take `CCOC(=O)/C(=N\OC(C)(C)C(=O)NCc1ccc(O)c(O)c1)c1csc(NC(c2ccccc2)(c2ccccc2)c2ccccc2)n1`: the inhibition in experiment [1] was -2.31%; in experiment [2], -1.09%; in experiment [3], -1.17%.
For the molecule `O=C(O)c1ccc(NC(=O)C2CC(=O)N(Cc3ccc(Cl)cc3)C(=Nc3ccc(Cl)cc3)S2)cc1` (stereo not given), the figures for the inhibition in experiment [1], in experiment [2] and in experiment [3] were 2.23%, 2.86% and 1.01%, respectively.
For `COc1ccc(-c2nc(-c3ccc([N+](=O)[O-])cc3)no2)cc1OC` the same measures were 1.91%, 2.39% and 1.76%.
The like results for `COc1cc2nc(N3CCN(C(=O)c4ccco4)CC3)nc(NCc3ccccc3)c2cc1OC` were, in that order, 14.9%, 15.2% and 11.1%.
The like results for `O=C(Nc1ccc(F)cc1F)NC1CCN(CCCCCNC(=O)C2CC2c2ccc(Cl)c(Cl)c2)CC1` (stereo not given) were, in that order, 0.37%, 2.99% and 3.47%.
Consider `CC1(C)CC(NC(=O)NC2CCN(Cc3ccccc3)CC2)CC(C)(CNC(=O)NC2CCN(Cc3ccccc3)CC2)C1` (stereo not given), for which the inhibition in experiment [1] is 5.31%; in experiment [2] it was 5.93%; in experiment [3] it was 1.3%.
As to `Cc1[nH]c2ccccc2c1C(=O)CSc1nn(-c2ccccc2)c(=S)s1`, the inhibition in experiment [1] is 5.67%; in experiment [2] it was 7.39%; in experiment [3], 2.44%.
The like results for `CC1CCC(NCc2ccc3c(CNC4CCC(C)CC4)c(O)ccc3c2O)CC1` (stereo not given) were, in that order, 1.24%, -0.12% and -1.56%.
